Source: PubChem BioAssay (several laboratories)
MLLE-PAM2 inh = inhibitors of PABP1 MLLE–PAM2 peptide binding, primary screen, biochemical, fluorescence polarization, FITC-PAM2, GST-MLLE. Polyadenylate-binding protein 1 (Homo sapiens), P11940. inhibition, % at 20 µM. 360,000 tested, 0.36% active. AID 588489, 2011; in the data active = inhibition above about 35%, passing the limit was not always enough
GRK2 aptamer HTS = compounds blocking aptamer binding on GRK2 – biochemical, human GRK2, bead flow cytometry, HTS, primary screen; Beta-adrenergic receptor kinase 1 (Homo sapiens), P25098; FAM-aptamer displacement from GRK2; inhibition of aptamer binding, % at 10 µM; 330,000 tested, 0.59% active; AID 488847, 2010;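 active = inhibition of aptamer binding above 40%, roughly 3 SD of noise, on plates passing a quality check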;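 note: median bead fluorescence of bound FAM aptamer so fluorescent compounds give negative values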
PABP polyA inh = PABP poly(A) RNA binding inhibitors, primary screen, biochemical, fluorescence polarization, uHTS | inhibition, % at 35 µM | 290,000 tested, 1% active | AID 2014, 2009;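 note: calls also rest on retests at 20 µM and on dose response follow-up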
PERK inhibitor = block of dimerizer-induced PERK translation repression, primary screen, PERK inhibitor project, CHO PERK-DD cells, SEAP luminescence, HTS | inhibition, % at 5.6 µM | 220,000 tested, 0.17% active | CHO PERK-DD fusion, SEAP luminescence translation reporter;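 active = inhibition above the mean inhibition of all tested compounds plus 3 SD, set separately per screening campaign, cut at about 2.9% in these data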;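 note: PERK kinase domain activated by AP20187 dimerizer at 100 nM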
eIF4H FP inh = human eIF4H binding inhibitors, primary screen, translation initiation inhibitor project, biochemical, uHTS, fluorescence polarization | Eukaryotic translation initiation factor 4H (Homo sapiens), Q15056 | inhibition, % at 35 µM | 290,000 tested, 0.94% active | AID 2012, 2009 | eIF4H fluorescence polarization binding assay;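 note: calls also rest on retests at 20 µM and on dose response follow-up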
GRK2 inh confirm = GRK2 aptamer-displacing inhibitors, retest, confirmation, biochemical, cherry pick 1, bead flow cytometry; aptamer displacement, % at 10 µM; bead-bound GRK2, FAM-aptamer displacement; 2,000 tested, 4% active; shares compounds with GRK2 aptamer HTS; AID 504451, 2011;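 active = aptamer displacement above 40%, near three times the noise of non-fluorescent compounds, on plates passing quality checks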;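 note: negative values mostly reflect intrinsic compound fluorescence rather than true enhancement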
FAM quench CP1 = aptamer fluorescence quenching in GRK2 counter-screen | shares compounds with GRK2 aptamer HTS | Carboxyfluorescein RNA aptamer on beads, flow cytometry quenching; stronger effect = lower value | fluorescence response (% of DMSO), % at 10 µM | 2,000 tested, under 10 active | AID 504580;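 active = compounds that quench the bead-bound fluorescent RNA probe, cutting fluorescence to under half of the solvent control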;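 note: counterscreen run without GRK2 so only probe quenching by compound is measured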
GRK2 CP2 = GRK2 aptamer-displacing inhibitors, hit retest, confirmation, biochemical, cherry pick 2, bead flow cytometry. shares compounds with GRK2 aptamer HTS. bead-bound GRK2, FAM-aptamer displacement. inhibition of aptamer binding, % at 10 µM. 360 tested, under 10 active;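 active = inhibition of aptamer binding above 40%, about triple the noise seen with nonglowing compounds, on plates passing quality control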;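 note: negative values mostly come from compounds that fluoresce themselves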
FAM quench CP2 = quenches fluorescent RNA aptamer, GRK2 hit artifact. shares compounds with GRK2 aptamer HTS. carboxyfluorescein RNA aptamer beads, flow cytometry quenching; stronger effect = lower value. fluorescence response vs DMSO, % at 10 µM. 360 tested, under 10 active;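 active = response vs DMSO under 50%, meaning signal dropped by over half, treated as fluorescence quencher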;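 note: labelled aptamer on streptavidin beads without GRK2 as a quench counter-screen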
Of the large screens only hits and unclear results are named; the others gave an inactive call (follow-up assays come after a bar, where shown). Most compounds without a hit are left out; they make up all but 1.9% or so of the library. Unless noted, the rule behind the calls is not given here.

Cc1oc(-c2ccc(Cl)cc2)nc1CN1CCCC(C(=O)NCc2ccco2)C1 (stereo not drawn)	none | GRK2 inh confirm inactive | FAM quench CP1 inactive
O/N=C/c1cn(-c2ccccc2)nn1	none
O=S(=O)(O)Sc1ccccc1	none (no result: GRK2 aptamer HTS, PABP polyA inh, PERK inhibitor, eIF4H FP inh)
Cc1c(Br)c(O)c(Br)c(O)c1/C=N/n1c(-c2ccccc2)n[nH]c1=S	GRK2 aptamer HTS 46 (no result: PERK inhibitor) | GRK2 inh confirm inactive | FAM quench CP1 inactive
Clc1ccc2c(N/N=C/c3cccc(Br)c3)ccnc2c1	GRK2 aptamer HTS 73 | GRK2 inh confirm inactive | FAM quench CP1 inactive
O=C(NCc1cccs1)C1(S(=O)(=O)c2ccccc2)CC=CC1	none (no result: PERK inhibitor) | GRK2 CP2 inactive | FAM quench CP2 inactive
O=C(Cn1cc(C(=O)c2cccs2)c2ccccc21)NCc1ccc2c(c1)OCO2	GRK2 aptamer HTS 69.0 | GRK2 inh confirm inactive | FAM quench CP1 inactive
CC1(C(=O)Nc2cccc3cccnc23)CCN1Cc1ccc(-c2ccccc2)o1 (stereo not drawn)	none (no result: GRK2 aptamer HTS, PABP polyA inh, PERK inhibitor, eIF4H FP inh)
Nc1nnnn1/N=C/c1ccccc1OCc1ccc(Cl)cc1	GRK2 aptamer HTS 74 | GRK2 inh confirm inactive | FAM quench CP1 inactive
CCN(CC)C(=O)c1ccccc1NS(=O)(=O)c1ccc(OC)c(C(=O)N2CCOCC2)c1	GRK2 aptamer HTS 61 (no result: PERK inhibitor) | GRK2 inh confirm inactive | FAM quench CP1 inactive
CC12CCC3C(CCC4N(CCO)CCC34C)C1CCC2O (stereo not drawn)	GRK2 aptamer HTS 49 (no result: PERK inhibitor) | GRK2 inh confirm inactive | FAM quench CP1 inactive
CCCN1CCN(C(=O)c2ccc(CS(=O)c3ccc(Br)cc3)o2)CC1 (stereo not drawn)	none (no result: GRK2 aptamer HTS, PABP polyA inh, PERK inhibitor, eIF4H FP inh)
O=C(CCN1CCOCC1)N1CCc2c([nH]c3ccccc23)C1c1cccc(Cl)c1 (stereo not drawn)	none | GRK2 inh confirm inactive | FAM quench CP1 inactive
O=S1(=O)C=C[C@@H](COCc2ccccc2)N1Cc1ccc(Br)cc1	none (no result: GRK2 aptamer HTS, PABP polyA inh, PERK inhibitor, eIF4H FP inh)
Cc1c(N2C(=O)/C(=C3/C(=O)N(C)c4ccccc43)SC2=S)c(=O)n(-c2ccccc2)n1C	none
CC1=C(C(=O)OC(C)C)C(c2cccs2)n2ncnc2N1 (stereo not drawn)	GRK2 aptamer HTS 85 | GRK2 inh confirm inactive | FAM quench CP1 inactive
CN(C)CCNC(=O)c1c(NC(=O)c2ccccc2)sc2c1CCCC2	none (no result: PERK inhibitor)
O=C(NC(Cc1ccccc1)C(=O)O)/C(=C/c1ccc(Br)cc1)NC(=O)c1ccc(Br)o1 (stereo not drawn)	none (no result: PERK inhibitor)
COc1ccc2nc(Nc3nc(CSc4nnnn4-c4ccccc4)cc(=O)[nH]3)nc(C)c2c1	GRK2 aptamer HTS 46 | GRK2 inh confirm inactive | FAM quench CP1 inactive
Cc1cc(C)c(-c2c(N)cc(Br)cc2Br)c(N)c1	none (no result: GRK2 aptamer HTS, PABP polyA inh, PERK inhibitor, eIF4H FP inh)
COc1ccc(-c2cn3c(C)c(C(=O)N4CCCc5ccccc54)sc3n2)cc1	GRK2 aptamer HTS 81 (no result: PABP polyA inh, eIF4H FP inh) | GRK2 inh confirm inactive | FAM quench CP1 inactive
CC(=O)Nc1ccc(NC(=O)C(C)Sc2nnc(-c3cccs3)o2)cc1 (stereo not drawn)	none
O=[N+]([O-])c1ccc(C=CC=Cc2ccccc2)cc1	none (no result: GRK2 aptamer HTS, PABP polyA inh, PERK inhibitor, eIF4H FP inh)
NC(=O)CSc1nc2ccccc2c(=O)n1-c1ccccc1	none (no result: PERK inhibitor)
CC(C)N(CCn1c(SCC(=O)Nc2cccnc2Cl)nc2ccccc2c1=O)C(C)C	GRK2 aptamer HTS 42 (no result: PABP polyA inh, PERK inhibitor, eIF4H FP inh) | GRK2 CP2 inactive | FAM quench CP2 inactive
CN(C)c1ccc(-c2csc(C(C)(O)c3ccccc3)n2)cc1 (stereo not drawn)	none (no result: GRK2 aptamer HTS, PABP polyA inh, PERK inhibitor, eIF4H FP inh)
O=C(Nc1nccs1)c1cnc2sccn2c1=O	none (no result: GRK2 aptamer HTS, PABP polyA inh, PERK inhibitor, eIF4H FP inh)
CN(Cc1ccccc1)N=Nc1nc[nH]c1C(N)=O	none (no result: GRK2 aptamer HTS, PABP polyA inh, PERK inhibitor, eIF4H FP inh)
CCCN(C(=O)c1ccc(N2CCCC2=O)cc1)c1c(N)n(Cc2ccccc2)c(=O)[nH]c1=O	none (no result: PABP polyA inh, PERK inhibitor, eIF4H FP inh) | GRK2 inh confirm inactive | FAM quench CP1 inactive
O=C(C=Cc1cccs1)c1ccccc1	none (no result: GRK2 aptamer HTS, PABP polyA inh, PERK inhibitor, eIF4H FP inh)
C=CCn1c(SCC(=O)NCc2ccco2)nc2ccccc2c1=O	PABP polyA inh inconclusive
C=CCC[C@H](Cc1ccc(F)cc1)C(=O)OC[C@H](C)NC(=O)[C@@H](CC=C)CC(=O)N[C@H](CO)Cc1ccccc1	none (no result: PABP polyA inh, PERK inhibitor, eIF4H FP inh)
CC1CCN(CCOCCOc2ccccc2-c2ccccc2)CC1	none
COCc1cc(C)nc(N/N=C/c2ccc(Cl)c(Cl)c2)c1C#N	GRK2 aptamer HTS 85.0 | GRK2 inh confirm inactive | FAM quench CP1 inactive
Cc1ccc(OCCSc2cc(C)nc(N)n2)cc1	GRK2 aptamer HTS 84 | GRK2 inh confirm inactive | FAM quench CP1 inactive
O=C(O)Cc1ccc(O)cc1	none (no result: PABP polyA inh, PERK inhibitor, eIF4H FP inh)
Cc1ccccc1S(=O)(=O)Cc1ccc(C(=O)NC(C)c2ccccc2)o1 (stereo not drawn)	none (no result: PERK inhibitor)
C/C=C/C(=O)N1CC2(CC(c3cccc(NC(=O)CC)c3)=NO2)C[C@H]1C(N)=O (stereo partly drawn)	none (no result: PERK inhibitor)
O=C(Cn1cc([N+](=O)[O-])cn1)N1CCc2ccccc21	none | GRK2 inh confirm inactive | FAM quench CP1 inactive
Cc1ccccc1NC(=S)NC(=O)/C=C/c1ccco1	none (no result: PERK inhibitor)
CC(=O)N1CCN(C2=Nc3cccc4cccc2c34)CC1	none
O=C(COC(=O)/C=C/c1cccc(F)c1)Nc1ncccn1	GRK2 aptamer HTS 45.0 | GRK2 inh confirm inactive | FAM quench CP1 inactive
O=C(CSC1=NC2(CCCCCC2)N=C1c1ccccc1)Nc1ccc2c(c1)OCCO2	none
CSCCNC(=O)Nc1c(-c2c(Cl)cccc2Cl)noc1C	none
Cc1ccc(S(=O)(=O)N2CCOCC2)cc1C(=O)N(Cc1nnc(-c2ccccc2Cl)o1)C1CC1	GRK2 aptamer HTS 44 (no result: PERK inhibitor) | GRK2 CP2 inactive | FAM quench CP2 inactive
Cc1cc(C(=O)NCC(c2cccs2)N2CCOCC2)ccc1[N+](=O)[O-] (stereo not drawn)	none (no result: PERK inhibitor)
